Reference: PubChem BioAssay AID504329 (Southern Research Specialized Biocontainment Screening …, 2011)
About 1,000 (0.29%) of roughly 340,000 compounds were called active. The list is a sample of the results. Potency and affinity values are given separately. Values without a mark were called inactive. Cut-off read from the data, not from the text of the source: inconclusive = inhibition above about 27% without an active follow-up result; inactive = below that.

experiment: NS1A inhibition, H1N1 influenza, cell based functional assay (AID 504329); settings: percent inhibition, at 12.5 µM, hits give high values

Row | Structure (SMILES) | inhibition
1 | CCCN1CCC(N(C)CCc2ccc(OC)c(OC)c2)CC1 | -5.4%
2 | CCOC(=O)C1=C(C)N(C[C@@H]2CC[C@@H](Cc3ccc(-c4ccccc4)cc3)O2)C(=O)NC1c1ccc(Cl)cc1 (stereo not given in full) | -4.34%
3 | Cc1cccc(C)c1NC(=O)COC(=O)COc1ccc2c(C)cc(=O)oc2c1 | 10.5%
4 | COc1ccccc1-n1nnnc1SCC(=O)NCC1CCCO1 (stereo not given) | -3.64%
5 | Cc1cccc(NC(=S)N(CCCN2CCOCC2)Cc2cn(C)c3ccccc23)c1 | 4.41%
6 | Cc1ccc2c(c1)-c1c(ssc1=S)C(C)(C)N2C(=O)CN1C(=O)c2ccccc2C1=O | 28.5%
7 | CCOc1ccc2c(c1)-c1c(ssc1=S)C(C)(C)N2C(=O)CSC1=NCCS1 | 20%
8 | CC1(C)c2ssc(=S)c2-c2ccccc2N1C(=O)c1ccco1 | 2.72%
9 | Cc1cc2c(cc1C)N(C(=O)CSC1=NCCS1)C(C)(C)c1ssc(=S)c1-2 | 14.7%
10 | CCOC(=O)c1c(NC(=O)c2ccc(N3C(=O)[C@@H]4[C@H](C3=O)[C@H]3C=C[C@@H]4C3)cc2)sc2c1CCCC2 | -7.09%
11 | CC(C)C(=O)Nc1ccc(NC(=S)NC(=O)c2ccccc2F)cc1 | 1.28%
12 | O=S(=O)(NCCc1cn2ccccc2n1)c1ccc2c(c1)CCCC2 | 25.4%
13 | S=C(CN1CCCC1=S)NCCc1ccccc1 | -5.27%
14 | Cc1[nH]c2ccccc2c1CCNS(=O)(=O)c1ccc(S(N)(=O)=O)cc1 | 23.3%
15 | CN(Cc1ccc(Cl)c(Cl)c1)C(=O)c1ccccc1SCC(=O)N1CCCC1 | -4.06%
16 | CN(C)Cc1c(C(=O)N/N=C/c2ccncc2)nnn1-c1nonc1N | 6.41%
17 | Cc1ccc(S(=O)(=O)N2[C@@H](c3cccc(C)c3)C(C(=O)O)=C[C@H]2CC2CCCC2)cc1 | 8.82%
18 | Cc1ccc(-n2nnnc2SCC(=O)Nc2ccccc2N2CCCCC2)cc1C | -1.34%
19 | Cc1cc(C)nc(NC(N)=NCCc2ccccc2)n1 | -1.52%
20 | CCCCSCCCNC(=O)C1CCC(CNS(=O)(=O)c2ccccc2)CC1 (stereo not given) | -20%
21 | COc1ccc(NC2c3ccccc3C(=O)N2Cc2ccc3c(c2)OCO3)cc1 (stereo not given) | 5.36%
22 | COc1cc(NC2c3ccccc3C(=O)N2Cc2ccc3c(c2)OCO3)cc(OC)c1 (stereo not given) | -1.58%
23 | O=C(NCCN1CCCCC1)Nc1ccc(Br)cc1 | -24.7%
24 | N#Cc1cc(N2CCCCC2)c([N+](=O)[O-])cc1C#N | 9.08%

Row | Structure (SMILES) | inhibition
25 | O=[N+]([O-])c1cc(F)c(N2CCCCC2)cc1N1CCOCC1 | 10.6%
26 | O=C(CSc1n[nH]c(=O)[nH]c1=O)Nc1ccccc1C(=O)c1ccccc1 | -9.72%
27 | Cc1cccc(C)c1NC(=O)CCCCCC1NC(=O)NC1C (stereo not given) | 24.2%
28 | COC(=O)CCCCC1SCC2NC(=O)NC21 (stereo not given) | 1.31%
29 | Cc1ccc(NC(=O)CCC(=O)Nc2ccc(C)cc2)cc1 | 4.02%
30 | CCc1cccc(NC(=O)CCCN2C(=O)NC(C)(C)C2=O)c1 | -6.41%
31 | CCC(=O)Nc1ccc(F)c(Cl)c1 | -2.47%
32 | O=C(O)CCCCC1SCC2NC(=O)NC21 (stereo not given) | 22.1%
33 | CCCCC(=O)Nc1ccc(F)c(Cl)c1 | 0.54%
34 | CCc1cccc(NC(=O)CCSCCC(=O)Nc2cccc(CC)c2)c1 | 14.8%
35 | COc1ccc(C(C(=O)NC2CCCC2)N(CCN(C)C)C(=O)c2snc(C(N)=O)c2N)cc1 (stereo not given) | -6.89%
36 | O=C(Cc1ncc(C(F)(F)F)cc1Cl)NC1CC1 | -2.28%
37 | O=C(Cc1cccc(C(F)(F)F)c1)N1CCN(CC(=O)N2CCCC2)CC1 | -1.65%
38 | CCCNC(=O)CN(c1cccc(F)c1)S(C)(=O)=O | -3.24%
39 | COC(CNC(=O)CN1CCN(Cc2ccccc2F)C1=O)OC | -6.42%
40 | COc1ccc(NC(=O)CN2CCN(CC(=O)Nc3ccc(F)cc3)CC2)c(OC)c1 | -6.91%
41 | O=C(COC(=O)c1ccc(O)cc1)NCC1COc2ccccc2O1 (stereo not given) | -6.24%
42 | Cc1nn(CC(=O)NC(=O)c2ccccc2)c(C)c1[N+](=O)[O-] | -12.3%
43 | COc1ccc(CC(=O)OC2CCCN(C)C2)cc1 (stereo not given) | 2.07%
44 | Cc1c(F)cccc1NC(=O)CCC(=O)O | 22.1%
45 | CC1NC(=O)NC1CCCCC(=O)O (stereo not given) | 8.09%
46 | Cc1c(F)cccc1NC(=O)CSCC(=O)Nc1ccccc1 | -20.1%
47 | O=C(CCCCC(=O)Nc1ccc(F)cc1)Nc1ccc(F)cc1 | -8.93%
48 | CCCCCC1NC(=O)NC1CCCCCC(=O)O (stereo not given) | 0.19%

Row | Structure (SMILES) | inhibition
49 | O=C(CCCCCN1C(=O)c2ccccc2C1=O)Nc1ccc(F)cc1 | 15.1%
50 | COc1ccc(NC(=S)NCCc2ccc(S(N)(=O)=O)cc2)c(OC)c1 | 0.63%
51 | Cc1ccc(C)c(OCCn2cc(/C=C(\C#N)C(=O)NCC3CCCO3)c3ccccc32)c1 (stereo not given) | 5.75%
52 | O=C(COC(=O)Cc1ccc(Cl)cc1)Nc1ccc(OC(F)F)cc1 | -4.03%
53 | COc1cc(CN2C(=S)NC(C)(C)CC2(C)O)cc(OC)c1 (stereo not given) | -3.29%
54 | Cc1cc(C)n(Cc2ccc(C(=O)Nc3cccc(Br)c3)o2)n1 | 26.6%
55 | O=C(N/N=C/C1C(c2ccccc2)C1(Cl)Cl)c1cccc(Br)c1 (stereo not given) | -5.72%
56 | O=C1C(Cc2ccc(O)cc2)NC(=S)N1c1ccccc1 (stereo not given) | 2.29%
57 | O=C(N/N=C/c1coc2ccccc2c1=O)c1cc(Br)c(O)c(Br)c1 | -7.78%
58 | O=C(C[n+]1ccc(C(=O)N/N=C/c2ccc(O)cc2)cc1)c1ccccc1 | 2.67%
59 | C=CCN1C(=O)/C(=C\c2ccc(C)cc2)N=C1SCC(=O)NCCC | -5.98%
60 | C/C(=N\NC(=O)c1ccn(C)n1)c1cccc(NC(=O)c2ccncc2)c1 | 10.3%
61 | COC(=O)C1=C(O)CSC1=Nc1ccc(C)cc1 | -6.3%
62 | CCc1nn2cc(C(=O)c3ccccc3O)cnc2c1-c1ccc(F)cc1 | 14.5%
63 | O=[N+]([O-])c1ccc(/C=C/c2ccc3cccc(O)c3n2)cc1 | -0.58%
64 | O/N=C/c1ccc2cccc(O)c2n1 | 1.88%
65 | CCOc1ccc(OCCC(=O)NNC(=O)c2ccccc2Cl)cc1 | -2.63%
66 | CCN(CC)CCNC(=O)c1cc(Sc2nnc(C)s2)nc2ccccc12 | -9.1%
67 | COc1cc2[nH]c(=O)n(Cc3ccc(C(=O)NCCCN4CCC(C)CC4)cc3)c(=O)c2cc1OC | 4.01%
68 | COc1ccc(N(CC(=O)NCc2ccc(Cl)cc2)S(=O)(=O)c2c(C)noc2C)cc1 | 6.25%
69 | OC(CNCC(c1ccc(Cl)cc1Cl)c1c[nH]c2ccccc12)c1ccccc1 (stereo not given) | 5.5%
70 | NCC(c1ccc(Cl)cc1Cl)c1c[nH]c2ccccc12 (stereo not given) | 7.89%
71 | CC[C@]12C(=O)N(C)C[C@H]([C@@H]3C(=O)N(Cc4ccccc4)C(=O)[C@@H]31)N2C(=O)c1ccc(Br)cc1 | 1.57%
72 | Cc1ccc(CNc2nc3ccccc3n2C)cc1 | -2.51%

Row | Structure (SMILES) | inhibition
73 | Cn1c(N=Nc2ccccc2)nc2ccccc21 | 3.98%
74 | CN(C)c1ccc(N=Nc2nc3ccccc3n2C)cc1 | -12.4%
75 | Cc1ccc(NCc2nc3ccccc3n2C)c(C)c1 | 1.58%
76 | C=CCn1c(C(O)c2ccccc2)nc2ccccc21 (stereo not given) | -2.4%
77 | COC(=O)c1ccccc1NC(=O)c1cccc(NC(=O)C(C)C)c1 | -5.47%
78 | Cc1ccc(Cl)c2c1NC(=O)C2(O)CC(=O)c1ccccc1O (stereo not given) | 1.71%
79 | Cc1nn(Cc2ccc(F)cc2)c(Cl)c1/C=N/NC(=O)c1cccnc1 | 3.93%
80 | CCCCNC(=O)C1CCCN1S(=O)(=O)c1cccc2nsnc12 (stereo not given) | -12.3%
81 | O=c1c2c(-c3ccccc3)csc2ncn1/N=C/c1c2ccccc2cc2ccccc12 | 5.97%
82 | CN(C)c1ccc(C=Nc2ccc(N(C)C)cc2)cc1 | 26.9%
83 | Cc1ccc(C=Nc2ccc(N(C)C)cc2)o1 | 22.3%
84 | CN1C(C(=O)NCCc2cccs2)CC2Cn3c(nc4cc5ccccc5cc43)C21 (stereo not given) | 1.77%
85 | CSc1cccc(CN2CCN(CCc3ccccc3)C(CCO)C2)c1 (stereo not given) | -1.46%
86 | O=C(c1cc(-c2ccccc2Cl)on1)N1CCN(C(=O)c2ccco2)CC1 | 9.97%
87 | O=C(c1ccco1)N1CCN(C2=NS(=O)(=O)c3ccccc32)CC1 | -26.1%
88 | O=C(c1ccco1)N1CCN(CCCCN2C(=O)c3ccccc3C2=O)CC1 | -6.16%
89 | CN(CCO)c1cc(N2CCN(C(=O)c3ccco3)CC2)c2nonc2c1[N+](=O)[O-] | -1.02%
90 | COc1ccc(C)cc1-n1nnnc1SCc1csc(C)n1 | -0.01%
91 | O=C(Cc1ccc2c(c1)OCCO2)Nc1cc(C(F)(F)F)ccc1N1CCOCC1 | -15.4%
92 | O=C(CC(O)(CC(=O)OCc1ccccc1)C(=O)OCc1ccccc1)OCc1ccccc1 | 10.3%
93 | O=C1/C(=C/c2ccc(O)c([N+](=O)[O-])c2)SC(=S)N1Cc1ccccc1 | 8.28%
94 | O=C1/C(=C\c2cccc(O)c2O)SC(=S)N1Cc1ccccc1 | 11.5%
95 | O=C(c1ccncc1)C12CN3CN(CN(C3)C1)C2 | -2.7%
